Measured values published in the supplement of paper PMC11417369.
Over roughly 25,000 sequences, “ln(normalized median fluorescence intensity)” has its median near 7.1; the highest 2% begin near 10. The sample holds the highest values, similar sequences and a random draw of the others, so the mix is not that of the screen.

Each sequence was assayed on PfSIP2 AP2 domain 1 (GST-tagged) (assay: gcPBM binding intensity (ln(normalized median fluorescence intensity)); higher = stronger DNA binding).
Summary of the method: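 Binding intensity values are the highest Masliner-normalised natural-log median intensity among replicate spots of either probe orientation. The binding step lasted 1 h in 1× PBS with 1% milk, 0.2 mg/ml BSA, 0.5% salmon testes DNA and 0.03% Triton X-100, using GST-tagged P. falciparum DNA-binding domains expressed in E. coli on an Agilent 4 × 180k array of primer-extended double-stranded 36-bp intergenic genomic probes plus negative controls. Alexa488 anti-GST antibody and a 488 nm scan detected bound protein.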
In the case of “TTTTTCTCTTTAAGGTGTACAATAATACAGTAACCA [XGTACX_site300]”, the “gcPBM binding intensity (ln)” value is reported as 7.44.
For “CCTAAAGTGTAAAATTCACACACATATATATATATA [CACACA_site8385]”, the “gcPBM binding intensity (ln)” value was 8.94.
For “CATAATATGTGGACTTTACACACTTGTTTTAAAATT [CACACA_site819]”, the “gcPBM binding intensity (ln)” value was 6.87.
For AATAAAAATAATATAGTGCATAATATAAGGAAAAAA, the “gcPBM binding intensity (ln)” value was 9.36.
In the case of “ATATATAAAAAATGTGGTACATTCATTTATTATACA [XGTACX_site3495]”, the “gcPBM binding intensity (ln)” value is reported as 6.96.
“AATTTATAAATAATTAATTTGATAAATTATAAAGGG [GTGCAC_negctrl_site544]” was tested, and the “gcPBM binding intensity (ln)” value was 7.02.
For “ATGAATAAATTAAAAATGCACACTTTGATGGGTACA [CACACA_site2157]”, the “gcPBM binding intensity (ln)” value was 7.46.
For “GCCGCACCCAGATACGCACACAAGAAAAAAATATTC [CACACA_site3456]”, the “gcPBM binding intensity (ln)” value was 11.1.
For “TACTATATCGATACCAGTACAGATTTATAAATAATA [XGTACX_site7491]”, the “gcPBM binding intensity (ln)” value was 6.94.
For “CACACAGGTAAAAAGGTGCAGTTGAAATATTCCTCA [GTGCAC_site9730]”, the “gcPBM binding intensity (ln)” value was 11.1.
For TGTTAAAATTATTTGGTGCACTTGTTTTACCTTATT, the “gcPBM binding intensity (ln)” value was 11.3.
For “ATTATATATATATTATGTACATATATTGAAGTGGAT [XGTACX_site5916]”, the “gcPBM binding intensity (ln)” value was 7.56.
For “GTGTGCAAAAATTGTTGTACATTATATATAAAAAAA [XGTACX_site3246]”, the “gcPBM binding intensity (ln)” value was 7.79.
With “ATGCATAAAAGAAATACACACATAAATATATAAATA [CACACA_site2163]” the “gcPBM binding intensity (ln)” value was 7.02.
In the case of “ATATTAACTATCATAACACACACAGTAGACATATTT [CACACA_site6941]”, the “gcPBM binding intensity (ln)” value is reported as 6.99.
“TGTACGAGTCGTAGAGTGCAGTCTGGAGAAAAGTAC [GTGCAC_site9683]” was tested, and the “gcPBM binding intensity (ln)” value was 8.91.
With “TTATAATATATATAAAAGAAAAAAAATTATAATATA [CACACA_negctrl_site90]” the “gcPBM binding intensity (ln)” value was 6.69.
For “TAAAATAATTTATGCATACACACATATATATATATA [CACACA_site4021]”, the “gcPBM binding intensity (ln)” value was 9.23.
“TTAACGCTTATTTTTTGTACTTATTTTATTTTAAAT [XGTACX_site3977]” was tested, and the “gcPBM binding intensity (ln)” value was 7.22.
For “TATATTAACAAAATGGTGCAATAATTTCTATATTGT [GTGCAC_site9430]”, the “gcPBM binding intensity (ln)” value was 9.87.
“TATAAATATACAAAGGTGCATAAAAAGTTATGTTTT [GTGCAC_site9832]” was tested, and the “gcPBM binding intensity (ln)” value was 10.4.
With “TAATTATTTTAAAAAGTGCATTAAAAGATATTAAAT [GTGCAC_site9694]” the “gcPBM binding intensity (ln)” value was 8.22.
“AAGGAAAAGTAAAGAAGTACTGTACCGCCAAAAAAA [XGTACX_site2607]” was tested, and the “gcPBM binding intensity (ln)” value was 6.98.
In the case of “ATCAAAAAAAAAAAAAGTACACAAAATTTTTTATTA [XGTACX_site7986]”, the “gcPBM binding intensity (ln)” value is reported as 6.88.
For GTATATAAATAAATAGTGCATTATTAAAAATAATGT, the “gcPBM binding intensity (ln)” value was 9.36.
In the case of “TGAGTATATATAAATACACACCAAATGTTAATATAT [CACACA_site5022]”, the “gcPBM binding intensity (ln)” value is reported as 6.8.
For “GACACCCATAAATATACACACGCACAACACAAAATA [CACACA_site8944]”, the “gcPBM binding intensity (ln)” value was 7.67.
In the case of “ATCGGTAATATTAACACACACATTTATATATATTTA [CACACA_site1084]”, the “gcPBM binding intensity (ln)” value is reported as 7.2.
For “TACATATAAATAATAACACACACCTAGGTACATGGA [CACACA_site838]”, the “gcPBM binding intensity (ln)” value was 6.89.
With “ATATATTTGATAAGAGTGCACAAATACATACATACA [GTGCAC_site9704]” the “gcPBM binding intensity (ln)” value was 10.6.
For “TTTATATCATTTCTTAAAAAAAAGGAGGTAATAGAC [TGCATGCA_negctrl_site555]”, the “gcPBM binding intensity (ln)” value was 8.44.
In the case of “TATATATTAATCAAAGTGCAATAATAAAATAAAAGT [GTGCAC_site9490]”, the “gcPBM binding intensity (ln)” value is reported as 8.38.
For “TATATATTAAAAATAGTGCAAAATAATATATATATA [GTGCAC_site9716]”, the “gcPBM binding intensity (ln)” value was 8.84.
For “TATATATATATGTGCACACATAAAGATATTATTTTT [CACACA_site3733]”, the “gcPBM binding intensity (ln)” value was 9.51.
In the case of “ATTTATATAAAGAATGTACACACAGAAATGCACCCA [CACACA_site8715]”, the “gcPBM binding intensity (ln)” value is reported as 11.8.
In the case of “TTTGTTCATATTATTGTGCACTTAAACGTAACAAAA [GTGCAC_site9505]”, the “gcPBM binding intensity (ln)” value is reported as 10.2.
For “TAAATATGCTCACAGATGCACTAACACATTTTTATA [GTGCAC_site9997]”, the “gcPBM binding intensity (ln)” value was 8.14.
For “ATATGTATATATATTTGTACGTAAAATGAAATCTAA [XGTACX_site213]”, the “gcPBM binding intensity (ln)” value was 7.45.
For “GTATGAAAAAAAATATGTACACATATATATTTGGTA [XGTACX_site6309]”, the “gcPBM binding intensity (ln)” value was 7.07.
For AATATTTTATTTTGGGTGCAAAAGAATATTATTTCA, the “gcPBM binding intensity (ln)” value was 10.4.
For “TTAAATTACTAATGTGCACACATACTAACGTTTAAA [CACACA_site3573]”, the “gcPBM binding intensity (ln)” value was 9.21.
In the case of “TATATATATATATATGTGCACTGAAAGAATTATACA [GTGCAC_site9586]”, the “gcPBM binding intensity (ln)” value is reported as 10.3.
“TAAAATATTATAAAATGTACAAAACATATAAATATA [XGTACX_site5315]” was tested, and the “gcPBM binding intensity (ln)” value was 6.8.
For “AGATATTATAATTAATGTACAAAAAGAAAAAATAGA [XGTACX_site8964]”, the “gcPBM binding intensity (ln)” value was 7.04.
For “ATGTATGCAAAAATGGTGCATATTAAATGTATAACA [GTGCAC_site9722]”, the “gcPBM binding intensity (ln)” value was 11.1.
With ATATATAAAAATTAGGTGCATTAAATTAAAATATAT the “gcPBM binding intensity (ln)” value was 10.3.
In the case of “GTAGTGGTTGAATATACACACATATATAAATAAATA [CACACA_site7282]”, the “gcPBM binding intensity (ln)” value is reported as 7.
In the case of “AATATATATATATGTGCACACATATATAATATGTAT [CACACA_site716]”, the “gcPBM binding intensity (ln)” value is reported as 8.55.
In the case of “GGAAAAAGAAATTAATGTACATGTGGATGTATGAGG [XGTACX_site5468]”, the “gcPBM binding intensity (ln)” value is reported as 7.25.
For “ATAACATACATAACAACACACAATATTTATAGGTAT [CACACA_site6243]”, the “gcPBM binding intensity (ln)” value was 7.12.
With “ACGTAAACATGTAGAAGGCATTACACAATGGTATAC [TGCATGCA_negctrl_site512]” the “gcPBM binding intensity (ln)” value was 6.75.
In the case of “TATATTTATATCATCACACATTTTTTTTTTCTTTTT [CACACA_site6150]”, the “gcPBM binding intensity (ln)” value is reported as 6.58.
In the case of “CCATTTTAAATATGCACACAGATGCACTAACACATT [CACACA_site5099]”, the “gcPBM binding intensity (ln)” value is reported as 10.5.
With “GTAATATTAAAATATACACACATAGAATATATATAT [CACACA_site4391]” the “gcPBM binding intensity (ln)” value was 8.8.
In the case of “TAATTATGCCAACACACACACACACCCAACTAAAAA [CACACA_site8823]”, the “gcPBM binding intensity (ln)” value is reported as 7.32.
In the case of “TTAATATTGTATCCAAGTACACAAATTATTATATTT [XGTACX_site8067]”, the “gcPBM binding intensity (ln)” value is reported as 7.11.
With “TATTTATATTTATACACACACACAAAAAAAAAAAAA [CACACA_site6817]” the “gcPBM binding intensity (ln)” value was 7.22.
For “GTATAATTATGTGCACGTACATATTTTATTATATAT [XGTACX_site8586]”, the “gcPBM binding intensity (ln)” value was 9.21.
